# From PubChem
# Compounds with a hit are over-represented: about 18% of the library has one in this group of screens.
# TDP1 cell CPT = growth inhibition of DT40 Tdp1-/-;hTDP1 cells with camptothecin (screen for TDP1 inhibitors) | chicken DT40 Tdp1-/-;hTDP1 cells + 20 nM CPT, ATP luminescence, 48 h | Potency, µM (highest dose often 46.2 µM), usual class: inhibitors | 420,000 compounds, 12% hits; also: nearly all actives have a fitted effect of over 55% in size
#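 Chicken DT40 Tdp1-/- cells stably complemented with human TDP1 were seeded at 400 cells/well in medium containing 20 nM camptothecin, exposed to pin-transferred compounds, and grown at 37 °C for at least 48 hr. Viability was read as ATP luminescence.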
# TDP1 cell noCPT = qHTS for Inhibitors of human tyrosyl-DNA phosphodiesterase 1 (TDP1): qHTS in cells in absence of CPT; DT40 Tdp1-/- hTDP1 cells, no CPT, ATP luminescence, 48 h; Potency, µM (highest dose often 46.2 µM), usual class: inhibitors; 420,000 compounds, 15% hits; AID 686978, 2013; also: nearly all actives have a fitted effect of over 55% in size
#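 Compound effects on proliferation are scored in DT40 Tdp1-/-;hTDP1 cells in the absence of CPT. ATP levels (CellTiter-Glo luminescence) are recorded after a ≥48 hr, 37 °C incubation.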
# IL-1B inflam inh = inflammasome signaling inhibition, IL-1 beta readout; THP-1 LPS/ATP IL-1B secretion, AlphaLISA, 16 h; active compounds read low; activity change, % at 57.5 µM; 360,000 compounds, 4.7% hits; in the data active = activity change below about -50%; inconclusive = mostly about -30% to -49%
#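 THP-1 cells pretreated 1 hr with compounds (up to 57.5 uM final), then stimulated with LPS (250 ng/mL final) plus ATP (1.25 mM final); secreted IL-1B measured by AlphaLISA after 16 hr, decreased signal indicating inhibition.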
# RORgamma inh = blocks mouse ROR gamma transcriptional activity | P51450 | 310,000 compounds, 5.4% hits | Potency, µM (highest dose often 53.6 µM), actives largely listed as inhibitors | Drosophila S2 Gal4-RORgamma UAS-luciferase reporter, 20 h | AID 2551; also: nearly all actives have a fitted effect of over 60% in size
# Target sequence (P51450 whole entry, looked up, the tested form may be a part): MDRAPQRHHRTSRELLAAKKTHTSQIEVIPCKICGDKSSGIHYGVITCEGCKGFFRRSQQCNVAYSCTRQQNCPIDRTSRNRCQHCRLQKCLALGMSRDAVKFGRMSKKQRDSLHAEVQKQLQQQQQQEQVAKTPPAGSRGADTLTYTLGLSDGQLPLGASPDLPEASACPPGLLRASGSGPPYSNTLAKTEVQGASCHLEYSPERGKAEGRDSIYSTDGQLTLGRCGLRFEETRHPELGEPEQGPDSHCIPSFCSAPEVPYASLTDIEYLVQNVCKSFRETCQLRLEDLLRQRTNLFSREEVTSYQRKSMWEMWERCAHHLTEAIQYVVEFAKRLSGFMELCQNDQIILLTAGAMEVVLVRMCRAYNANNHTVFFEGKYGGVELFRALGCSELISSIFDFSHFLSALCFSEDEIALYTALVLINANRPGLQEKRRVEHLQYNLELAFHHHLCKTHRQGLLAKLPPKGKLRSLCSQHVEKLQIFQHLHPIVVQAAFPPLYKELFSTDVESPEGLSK
#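 ROR gamma transcriptional activity was tracked as Gal4-UAS luciferase output in stably transfected Drosophila Schneider cells, with compound added 1 hr before 700 uM copper sulfate induction and a 20 hr ambient-temperature incubation.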
# Gal4-VP16 FLuc = inhibits Gal4-VP16 luciferase reporter, ROR gamma counter-screen; Drosophila S2 Gal4-VP16 UAS-luciferase, luminescence, 20 h; Potency, µM (doses to about 53.6 µM), usual class: inhibitors; 310,000 compounds, 3.5% hits; AID 2546;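 also: Gal4-VP16 expression switched on by copper sulfate through the metallothionein promoter; nearly all actives have a fitted effect of over 50% in size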
# LDHA block = blocks human lactate dehydrogenase A | P00338 | purified LDHA, NADH/diaphorase-resazurin fluorescence; active compounds read low | activity change, % (values are at about 110 or 230 µM) | 480,000 compounds, 0.15% hits | AID 1347041; in the data active = activity change below about -30%; inconclusive = mostly about -25% to -30%
#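 Remaining NADH was detected by diaphorase (0.133 mg/mL) converting 37 µM resazurin to fluorescent resorufin, read at 0 and 20 minutes. The preceding 5-minute room-temperature reaction used 2 nM LDHA, 0.2 mM sodium pyruvate and 0.06 mM NADH at pH 7.4.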
# A number is an active result; – = inactive; ? = inconclusive; · = no result shown; [ ] = another dose, or the depositor's remark. Unless noted, calls follow the shape of the dose curve; as a rule, active = well fitted curve in the direction sought with a large enough effect; inconclusive = small, poorly fitted or top-dose-only effect, or another doubt; inactive = no such curve, though single readings can be large; an effect the other way counts as inactive or inconclusive.
SMILES,TDP1 cell CPT,TDP1 cell noCPT,IL-1B inflam inh,RORgamma inh,Gal4-VP16 FLuc,LDHA block
Cc1ccc(SCc2cc(=O)oc3c(C)c(C)ccc23)cc1,·,·,·,·,·,–
C=CCn1c(C)cc(C(=O)CSc2nnc(-c3cccc(S(=O)(=O)N(CC)CC)c3)o2)c1C,?,?,–,–,–,–
CC(C)Oc1cccc(C(C)NC(=O)c2ccccc2Cl)c1 (stereo unspecified),·,·,·,·,·,–
O=C(Nc1ccc(Oc2ncccn2)cc1)c1ccco1,–,–,–,–,–,–
CCSc1nnc2n(CC)c(=O)c3c(n12)-c1ccccc1CC31CCCCC1,·,·,·,·,·,–
CC1(C)CC(NC(=O)c2ccccc2)CC(C)(C)N1,–,–,–,–,–,–
COCOCCn1cc(CN2CCS(=O)(=O)N(Cc3ccc(-c4ccc(F)cc4)cc3)C(C(C)C)C2=O)nn1 (stereo unspecified),?,18µM,?,·,·,–
Cc1cc(C)n2c(Nc3c(C)cccc3C)c(CC(C)C)nc2n1,?,23.1µM,–,·,·,–
Cc1ccc2nc(CSc3nc(C)ccc3C#N)[nH]c2c1,17.8µM,31.6µM,?,3.55µM,2µM,–
Fc1ccc(-c2csc(/C=C/c3cccc(OCc4ccccc4)c3)n2)cc1,·,·,·,·,·,–
CC(C)CCOc1cccc(N)c1,·,·,·,·,·,–
CCCC(=O)N1CCN(c2ccc(NC(=O)c3ccco3)cc2)CC1,–,–,–,–,–,–
Cc1nn(Cc2ccc(Cl)cc2)c(C)c1NC(=O)c1ccc([N+](=O)[O-])cc1,–,?,-74,?,–,–
COc1cc(C)c(S(=O)(=O)NCCCn2ccnc2)cc1C,14.6µM,18.4µM,–,·,·,–
CN1CCN(c2ncc3nc(-c4cn(C)c5ccccc45)c(=O)n(Cc4cccs4)c3n2)CC1,1.64µM,0.366µM,·,–,?,·
COc1ccc(-c2coc3cc4oc(=O)c5ccccc5c4cc23)cc1F,0.82µM,0.651µM,–,–,–,–
CCn1c(CCNC(=O)c2ccccc2F)nnc1SCC(=O)N1CCc2ccccc21,·,·,·,·,·,–
CCN(C(=O)c1ccc2c(c1)OCO2)C12CC3CC(CC(C3)C1)C2,?,23µM,–,·,·,–
Cc1cccc(COC[C@H](Cc2ccccc2)N2CCN(C(=O)c3ccc(C(F)(F)F)cc3)CCC2=O)c1,?,18µM,-67,·,·,–
CN(C)C(CNC(=O)c1cc(=O)[nH]c2ccccc12)c1ccccc1 (stereo unspecified),·,·,·,·,·,–
COc1ccc(-c2cc(C(=O)Nc3ccc(Cl)cc3Cl)c3ccccc3n2)cc1OC,?,?,–,–,–,–
CCCCNCC1C(Oc2ccc(Cl)cc2)C(=O)N1c1ccccc1C (stereo unspecified),?,15µM,-196,–,–,–
Cc1cc2ccccn2c1/C(=N/S(=O)(=O)c1cccs1)c1ccccc1,·,·,·,·,·,–
COc1ccc(-c2c(NC(=O)c3ccc([N+](=O)[O-])cc3)oc3ccc(Cl)cc3c2=O)cc1OC,·,·,·,·,·,–
Cc1ccc(Sc2c([N+](=O)[O-])c(=O)n(C)c3ccccc23)cc1,14.6µM,13µM,–,11.2µM,7.08µM,–
SMILES,TDP1 cell CPT,TDP1 cell noCPT,IL-1B inflam inh,RORgamma inh,Gal4-VP16 FLuc,LDHA block
Cc1cc(C=O)c(C)c2c1[nH]c1ccccc12,?,21µM,-57,·,·,–
CC(=O)N(CCC(c1ccccc1)c1ccco1)Cc1cccs1 (stereo unspecified),15µM,?,–,–,–,–
Cc1ccc(N/C=C/C(=O)c2cccs2)cc1,?,–,–,?,8.9µM,–
CN(C)C(=O)CN1CCN(C(C(=O)O)c2c[nH]c3cc(F)ccc23)CC1 (stereo unspecified),·,·,·,·,·,–
Cc1occc1-c1nc(-c2cccc(Br)c2)no1,·,·,·,·,·,–
Cc1nc(-n2nc(C)c(Cl)c2C)sc1C(=O)N1CCCC1,·,·,·,·,·,–
COc1cc(C#N)ccc1OCc1cccc(COc2ccc(C#N)cc2OC)c1,·,·,·,·,·,–
CCOC(=O)N1CCC(NC(=O)c2ccc3c(c2)N(C)C(=O)/C(=C/c2cccc(OC)c2)S3)CC1,18µM,18µM,–,?,–,–
O=C(Cc1ccc([N+](=O)[O-])cc1)NCc1cccnc1,–,–,–,–,–,–
Cc1ccc(NC(=O)CC(c2cccc(F)c2)n2cccc2)cc1N(C)C (stereo unspecified),·,·,·,·,·,–
CCOC(=O)N1CCc2c(sc(NCc3sccc3C)c2C(=O)Nc2ccccc2OCC)C1,?,23µM,·,·,·,–
O=c1cc(CSc2ccc(Cl)cc2)nc(-c2ccccn2)[nH]1,4.1µM,4.1µM,–,4µM,4.5µM,–
COc1ccc(CNC(=O)CCC2N=C3c4ccccc4N=C(SCc4cccc(F)c4)N3C2=O)cc1 (stereo unspecified),?,?,·,·,·,–
CCSc1nnc(NC(=O)CSc2c(Cl)cccc2Cl)s1,–,–,–,11µM,–,–
COc1ccc(N2Cc3cccc(C(=O)NCc4ccc(C)cc4)c3C2=O)cc1,·,·,·,·,·,–
COc1ccccc1-c1nc(SCC(=O)Nc2ccccc2F)n[nH]1,?,?,–,–,–,–
COC(=O)c1ccc(/C=C2/SC(=S)N(CCCC(=O)Nc3ccc(O)cc3)C2=O)cc1,?,13µM,?,–,–,–
CCCCSCCCNC(=O)C1CCC(CNS(=O)(=O)c2ccccc2)CC1 (stereo unspecified),16.4µM,?,–,–,–,–
O=C(Nc1ccc(Br)c(C(F)(F)F)c1)c1ccccc1,21µM,23µM,–,–[10 µM],–,–
Cc1ccccc1OCC(O)Cn1c(NCc2ccccc2)nc2c1c(=O)[nH]c(=O)n2C (stereo unspecified),?,–,–,–,–,–
O=C(N/N=C/c1ccc(O)c(O)c1O)/C(=C/c1ccc([N+](=O)[O-])cc1)NC(=O)c1ccccc1,4.6µM,5.8µM,–,–,–,–
Cc1c(CCOC(=O)c2ccccc2)sc[n+]1Cc1ccccc1,16µM,23µM,–,–,–,–
Cc1cccc(/C=C2\Sc3ccc(C(=O)N4CCC(C)CC4)cc3N(C)C2=O)c1,?,?,-54,–,–,–
Cc1cc([N+](=O)[O-])nn1CCCC(=O)O,–,–,–,–,–,–
Nc1nonc1-c1nc2ccccc2n1CC(=O)Nc1cccc(C(F)(F)F)c1,?,13µM,·,·,·,–
COc1ccc(Cl)cc1NC(=O)c1ccc2nc(Cc3ccccc3)oc2c1,?,?,·,·,·,–
COc1cccc(N2CCN(C(=O)CCS(=O)(=O)c3ccc4c(c3)CC(=O)N4C)CC2)c1,?,?,·,·,·,–
CCCCn1c(=N)n(CC(=O)c2ccc([N+](=O)[O-])cc2)c2ccccc21,·,·,·,1.3µM,–,·
